Active and inactive are the calls of the source. How the source made its calls: active means hit-call score of the fitted dose curve at least 0.9, where 1 is the maximum; inactive means score below 0.9.
read-out: 3-Hydroxy-3-Methylglutaryl-CoA Synthase 2 (HMGCS2), HMGCS2 (gene 3158); experiment: LTEA_HepaRG_HMGCS2: Life Technologies and Expression Analysis (LTEA) Assay for 3-Hydroxy-3-Methylglutaryl-CoA Synthase 2 (HMGCS2) using HepaRG (AID 2283504); conditions: mRNA level, 48 h; actives raise or lower the signal
How it was run: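 qRT-PCR read-out of HMGCS2 transcript, normalised to three housekeeping genes, in HepaRG cells after 48 h chemical exposure. Eight-point curves from 100 uM, half-log dilutions, 0.5% DMSO vehicle; gain or loss fitted relative to DMSO baseline.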

Structure (SMILES) | outcome | AC50
C#C[C@]1(O)CC[C@H]2[C@@H]3CCC4=CC(=O)CC[C@@H]4[C@H]3CC[C@@]21CC | inactive | –
O=C(O)c1ccccc1 | inactive | –
COC(=O)c1ccccc1C(=O)O | inactive | –
CC(C)(C)[C@@H](O)[C@@H](Cc1ccc(Cl)cc1)n1cncn1 | inactive | –
c1ccc2[nH]c(-c3cscn3)nc2c1 | inactive | –
N[C@@H](Cc1cc(I)c(Oc2ccc(O)c(I)c2)c(I)c1)C(=O)O | – | 0.00253 µM (active)
CCOC(=O)c1ccc(O)cc1 | inactive | –
O=C(Nc1ccc([N+](=O)[O-])cc1Cl)c1cc(Cl)ccc1O | – | 2.59 µM (active)
COC(=O)c1ccc(I)cc1S(=O)(=O)NC(=O)Nc1nc(C)nc(OC)n1 | inactive | –
CCCN(CCC)C(=O)SCC | inactive | –
CCCCC(CC)COC(=O)c1ccccc1C(=O)O (stereo not given) | inactive | –
C[C@]12C[C@H](O)[C@H]3[C@@H](CCC4=CC(=O)CC[C@@]43C)[C@@H]1CC[C@@H]2C(=O)CO | inactive | –
S=C([S-])NCCNC(=S)[S-].[Mn+2] | – | 5.04 µM (active)
O=C(O)C1(C(=O)Nc2ccc(Cl)cc2Cl)CC1 | – | 81 µM (active)
C=CCOC(Cn1ccnc1)c1ccc(Cl)cc1Cl (stereo not given) | – | 32.4 µM (active)
CCCOC(=O)NCCCN(C)C | inactive | –
COCCO | inactive | –
C#CCOC(=O)[C@@H](C)Oc1ccc(Oc2ncc(Cl)cc2F)cc1 | – | 11.7 µM (active)
CC(=O)[C@H]1CC[C@H]2[C@@H]3CCC4=CC(=O)CC[C@]4(C)[C@H]3CC[C@]12C | – | 29.2 µM (active)
CCN(CC)C(=O)c1cccc(C)c1 | inactive | –

From PubChem BioAssay (EPA / NIEHS)
